According to PubChem BioAssay (EPA / NIEHS):
Results filed as inconclusive are left out. Activity calls are given as the source filed them. The calls were made as follows: active = hit-call score of the fitted dose curve at least 0.9, where 1 is the maximum; inconclusive = response in the unintended direction; inactive = score below 0.9.

System: guinea pig Leukotriene B4 Receptor (LTB4), gene 100379538
Assay: NVS_GPCR_gLTB4: NovaScreen (NVS) G Protein-Coupled Receptor Assay for guinea pig Leukotriene B4 Receptor (LTB4) (AID 2283247)
Outline: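 Membranes from guinea pig spleen incubated 2 h with radioligand and compound; bound counts measured by filtration and scintillation. Screened first at 25 uM in duplicate, then actives titrated to a 50 uM top concentration relative to DMSO.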

Compound	outcome	AC50
C=CCc1ccc(O)c(OC)c1	inactive	
COCCOC[C@H](CC1(C(=O)NC2CCC(C(=O)O)CC2)CCCC1)C(=O)Oc1ccc2c(c1)CCC2 (stereo not given in full)	inactive	
COc1cc(S(=O)(=O)O)c(C)cc1N=Nc1c(O)ccc2cc(S(=O)(=O)O)ccc12	inactive	
CNC(=O)[C@H]1O[C@@H](n2cnc3c(NCc4cc(Cl)ccc4OCc4cc(C)no4)ncnc32)[C@H](O)[C@@H]1N		25 µM (active)
CCCCC(CC)COC(=O)CC(C(=O)OCC(CC)CCCC)S(=O)(=O)O (stereo not given)		6.15 µM (active)
